Screening results as filed in PubChem BioAssay.
Sampled rows, rich in hits. Any-hit rate of the full collection: about 17%.
ClpP mod – qHTS Assay for Activators of ClpP; ATP-dependent Clp protease proteolytic subunit (Bacillus subtilis (strain 168)), P80244; purified B. subtilis ClpP, FRET peptide cleavage, 20 min; hit rate 1.9% among 340,000; Potency, µM (series often up to 57.5 µM), for inactives: at the top dose activity change, negative = active; AID 651965, 2013; active means well fitted falling curve with a large enough effect; inconclusive means small, poorly fitted or top-dose-only effect; inactive means no such curve, though single readings can be large or run the other way; further: the source files actives as falling curves though it sought activators and does not explain the sign; nearly all actives have a fitted effect of over 65% in size
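FRET quenching reversal measured ClpP activation: 10 microg/mL B. subtilis ClpP at pH 8 with the FRET-FV decapeptide, read at 430 nm after 320 nm excitation. The 20-min minus 0-min signal was scaled between DMSO/no-enzyme wells and ADEP (5.8 microM final).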
DT40 TDP1 no CPT – qHTS for Inhibitors of human tyrosyl-DNA phosphodiesterase 1 (TDP1): qHTS in cells in absence of CPT; DT40 Tdp1-/- hTDP1 cells, no CPT, ATP luminescence, 48 h; Potency, µM (top dose mostly 46.2 µM), without a hit: at the highest dose activity change, negative = growth inhibition, most hits filed as inhibitors; hit rate 15% among 420,000; AID 686978, 2013; further: on the % scale 0 is the no-effect control and ±100 the full control effect; nearly all actives have a fitted effect of over 55% in size
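Cells were dispensed at 400 per well, compounds added by pin tool, plates incubated ≥48 hr at 37 °C, then CellTiter-Glo added for 30 min at room temperature before luminescence reading. Line: DT40 Tdp1-/- complemented with hTDP1; camptothecin omitted.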
TDP1 cell CPT – qHTS for Inhibitors of human tyrosyl-DNA phosphodiesterase 1 (TDP1): qHTS in cells in presence of CPT; chicken DT40 Tdp1-/-;hTDP1 cells + 20 nM CPT, ATP luminescence, 48 h; Potency, µM (doses to about 46.2 µM), without a hit: at the highest dose activity change, negative = growth inhibition, hits mostly inhibitors; hit rate 12% among 420,000; AID 686979, 2013; further: on the % scale 0 is the no-effect control and ±100 the full control effect; nearly all actives have a fitted effect of over 55% in size
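Cell growth measured by CellTiter-Glo luminescence after a minimum 48 h, 37 C compound exposure with 20 nM CPT in Tdp1-knockout DT40 cells stably expressing hTDP1, seeded 400/well; qHTS titration format.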
TDP1 inh – qHTS Assay for Inhibitors of Tyrosyl-DNA Phosphodiesterase (TDP1); recombinant TDP1, AlphaScreen DNA substrate cleavage; AID 485290, 2010; Tyrosyl-DNA phosphodiesterase 1 (Homo sapiens), Q9NUW8; hit rate 0.28% among 350,000; Potency, µM (doses to about 130 µM), without a hit: at the highest dose activity change, negative = inhibition, actives largely listed as inhibitors; further: on the % scale 0 is the no-effect control and ±100 the full control effect; nearly all actives have a fitted effect of over 40% in size
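AlphaScreen read-out: signal falls as enzyme removes the 3' tyrosine-FITC from a 5'-biotinylated DNA oligo (15 nM, 5 min, RT). Enzyme was E. coli-made recombinant Tdp1 at 1 nM, exposed to compound for 15 min beforehand; beads 10 ug/ml, 10 min.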
Active calls of the source: *; ? = inconclusive; . = no result shown; [ ] = another dose, or the depositor's remark. Unless noted, the call rests on the fitted dose curve; in most records, active means well fitted curve in the direction sought with a large enough effect; inconclusive means small, poorly fitted or top-dose-only effect, or another doubt; inactive means no such curve, though single readings can be large; an effect the other way counts as inactive or inconclusive. Potency means the concentration at half of the fitted maximal effect.

SMILES	ClpP mod	DT40 TDP1 no CPT	TDP1 cell CPT	TDP1 inh
CC1=C(C(=O)N2CCCCCC2)CC(CC(=O)NC2CC2)C(=O)N1Cc1ccccc1 (stereo not drawn)	1%	2%	3%	.
Cc1ccc(NC(=S)NC(=O)c2cccs2)cc1F	.	7.3µM*	-108%	2%
COc1ccc(CN2[C@@H](CC(C)=O)c3cc(C(F)(F)F)ccc3S2(=O)=O)cc1	0%	21µM*	16µM*	.
O=C(NCc1ccco1)C1CC(c2c(Cl)cccc2Cl)=NO1 (stereo not drawn)	1%	16µM*	?	4%
CC(=O)c1c(C)[nH]c(C(=O)CSc2nc3ccc(C)cc3[nH]2)c1C	-9%	15µM*	?	7%
COc1cccc(-c2cc3nc(-c4ccccc4)cc(N4CCCC(O)C4)n3n2)c1 (stereo not drawn)	4%	?	?	-5%
COc1ccc(-c2cnc3c(NC=O)cc(-c4cc(OC)c(OC)c(OC)c4)cn23)cc1OC	-17%	5.2µM*	6.5µM*	.
Cc1ccc(OCC(=O)Nc2ccc3[nH]c(=O)sc3c2)cc1	1%	-25%	5%	-10%
Cc1ccccc1C(=O)OCc1cnc(Cl)s1	-3%	7%	-6%	2%
CCOC(=O)c1c(C)[nH]c(C)c1C(=O)COC(=O)[C@@H](NC(=O)c1ccccc1OCC)C(C)C	1%	21µM*	?	6%
Cc1ccc(S(=O)(=O)N2CCC[C@H]2C(=O)Nc2ccccc2Cl)cc1	.	16µM*	4%	-3%
Cn1c(=O)n(Cc2ccccc2Cl)c2ccccc21	.	18µM*	?	2%
CC(=O)Nc1cnc(-c2ccc3c(c2)OCO3)cn1	-13%	-8%	16%	.
CCn1c(O)c(N=Nc2ccc3ccccc3n2)c2ccccc21	-1%	23µM*	?	.
CCN(CC)S(=O)(=O)c1ccc(/C=C/C(=O)Nc2cccc(F)c2)cc1	8%	21µM*	21µM*	2%
CCCCn1c(-c2ccc(S(=O)(=O)N3CCOCC3)cc2)csc1=Nc1ccccc1	-12%	15µM*	13µM*	4%[12.3 µM]
Cc1ccc(N2CC(C)Cn3c2nc2c3c(=O)n(Cc3cccc(Cl)c3)c(=O)n2C)cc1 (stereo not drawn)	-2%	-33%	-2%	-3%
Cc1cc(C)c(S(=O)(=O)c2cccc(Br)c2C)c(Cl)n1	2%	1%	-21%	.
CCCn1c(/C=C/c2cc[n+](C)cc2)nc2ccccc21	.	-2%	3%	.
CCOC(=O)C1=C(C)Nc2ccccc2N=C1NC(=O)c1cc(C)on1	-2%	-26%	-27%	1%
COc1ccc(-c2ccc(C(=O)Nc3cccc(F)c3)c3occc23)c(C)c1	5%	?	?	.
Cc1ccc(CNC(=O)CCCn2nc(C)c3c(C)n(-c4ccccc4)nc3c2=O)cc1	-4%	?	?	0%
COc1ccc(-c2onc(C)c2C)cc1S(=O)(=O)N1CCc2ccccc21	-2%	?	16µM*	0%
COc1ccc2c(c1)CCc1cnc(-n3ncc(C(=O)NCc4cc(C)no4)c3C3CC3)nc1-2	.	-12%	3%[9.04 µM]	.
Cc1nn2c(C)c(C(=O)NCc3ccco3)cnc2c1-c1ccccc1	1%	?	?	10%
SMILES	ClpP mod	DT40 TDP1 no CPT	TDP1 cell CPT	TDP1 inh
COC(=O)NC(c1cccc(C)c1)[C@]1(C(C)=O)CCCC1=O (stereo partly drawn)	.	.	.	8%[21 µM]
CC(=O)N1c2ccc(S(=O)(=O)NCCC(=O)Nc3cccc(Cl)c3)cc2CC1C (stereo not drawn)	-3%	21%	-13%	0%
CCOC(=O)C(CC)(CC)C(=O)/C=C/c1ccc(OC)cc1	-5%	18µM*	?	.
O=C(CNc1ccc(C(F)(F)F)cc1)Nc1cccc(S(=O)(=O)N2CCCC2)c1	-2%	?	-25%	-6%[56.1 µM]
CCc1ccc(-c2cc(C(=O)Nn3cnnc3)c3ccccc3n2)cc1	-9%	13µM*	7.3µM*	-3%
O=[N+]([O-])c1ccc(CN2CC(N3CCCC3)CS2(=O)=O)cc1 (stereo not drawn)	1%	-2%	10%	.
O=C1c2cccc3cccc(c23)C(=O)N1c1ccncc1	10µM*	?	?	0%
